Test in all cases: NCI-60 one-dose screen, 48 h (100 = growth as untreated, 0 = no growth, -100 = all killed)
Assay [1] concerns HT29 colon. The following applies: 10 µM unless noted.
Assay [2] deals with SNB-75 CNS. Conditions: 10 µM unless noted.
Assay [3] relates to SNB-19 CNS. The following applies: 10 µM unless noted.
Assay [4] concerns U251 CNS. Conditions: 10 µM unless noted.
The subject of assay [5] is PC-3 prostate. The following applies: 10 µM unless noted.
For assay [6], the system named is SK-MEL-5 melanoma. The following applies: 10 µM unless noted.
Assay [7] has as its system UACC-62 melanoma. Conditions: 10 µM unless noted.
For assay [8], the system named is LOX IMVI melanoma. Conditions: 10 µM unless noted.
Assay [9] deals with SK-MEL-28 melanoma. The following applies: 10 µM.
The test system of assay [10] is SK-MEL-2 melanoma. Conditions: 10 µM unless noted.
Assay [11] concerns SN12C renal. The following applies: 10 µM unless noted.
For assay [12], the system named is UO-31 renal. The following applies: 10 µM unless noted.
Assay [13] has as its system TK-10 renal. The following applies: 10 µM unless noted.
Assay [14] deals with ACHN renal. Conditions: 10 µM unless noted.
Assay [15] relates to A498 renal. Conditions: 10 µM unless noted.
Assay [16] relates to CCRF-CEM leukemia. The following applies: 10 µM unless noted.
For assay [17], the system named is MOLT-4 leukemia. Conditions: 10 µM unless noted.
For assay [18], the system named is SR leukemia. The following applies: 10 µM unless noted.
Assay [19] relates to CAKI-1 renal. The following applies: 10 µM unless noted.

Molecules are shown by their SMILES. The panel holds about 83,000 compounds, 20% with a hit somewhere; the sample as a whole holds those more often.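 Single-dose data. Exposure time 48 hours. Values below 10 considered active.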 Unmarked numbers belong to inactive results. Active and inactive are the calls of the source.

Consider `COc1ccc(C(O)(CCC(C)C)C(CN2CCOCC2)c2ccc(Cl)cc2)cc1` (configuration not stated), for which the growth in assay [1] was 9% (active); in assay [2], 74.4%; in assay [3] it was 83.6%; in assay [4] it was 66.1%; in assay [5] it was 53.8%; in [6], 65.5%. Further, the growth in assay [7] is 60.9%; in [8] it was 52.2%; in assay [9], 54.1%; in assay [10], 2.58% (active); in [11], 70.6%; in assay [12] it was 62.8%. In addition, the growth in [13] was 86%; in [14], 57.4%; in [15], 110%; in assay [16], 34.2%; in [17], 34.2%; in assay [18], 10.7%.

With `COc1c2ccoc2c(/C=C/C=O)c2oc(-c3ccccc3)cc(=O)c12`, the growth in assay [1] is 87.1%; in assay [2] it was 95.2%; in assay [3], 87.1%; in assay [4] it was 16.3%; in assay [5], 37.9%; in assay [6], 48.6%. The growth in assay [7] was 83%; in assay [8], -41% (active); in [9], 102%; in assay [10] it was 78.2%; in [11], 38.7%; in assay [12] it was 60.1%. The growth in [14] was 91.5%; in assay [19], 93.1%; in assay [15], 72.4%; in assay [16], 0.373% (active); in assay [17], 10.4%; in assay [18], 5.33% (active).

Consider `COc1ccc(/C=C2\SC(=Nc3ccccc3)NC2=O)cc1`, for which the growth in assay [1] is -89.2% (active); in [2], -97.9% (active); in assay [3], -50% (active); in assay [4] it was -90.1% (active); in assay [5], -73.5% (active); in assay [6], -97.2% (active). Besides, the growth in assay [7] was -91% (active); in [8], -82.9% (active); in assay [9], -100% (active); in [10], -84.8% (active); in [11], -39.9% (active); in assay [12], -98.3% (active). Moreover, the growth in assay [13] was -92.3% (active); in assay [14] it was -70.9% (active); in assay [15], -92.5% (active); in [16], -53.6% (active); in assay [17], -59% (active); in [18] it was -33% (active).

On to `CCOc1ccc2c(c1)CN(Cc1ccc(Cl)cc1)CO2`, for which the growth is 57.3% in [1]; -39.4% (active) in [2]; 18.1% in assay [3]; 25.4% in [4]; 49.1% in assay [5]; 74.1% in assay [6]. Also, the growth in [7] was 62.4%; in assay [8], 35.2%; in assay [9], 41.9%; in [10], 50.4%; in [11], 67.7%; in assay [12], 40.5%. In addition, the growth in [13] is 20.1%; in [14], 33.2%; in [19], 54.2%; in assay [15], 39.5%; in [16], 78.1%; in [17], 83.2%. For the same molecule, in assay [18], the growth was 41.5%.

Regarding `CCOc1cccc(/C=N/NC(=O)C(=O)Nc2cccc(C(F)(F)F)c2)c1O`, the growth is 41.3% in assay [1]; 68.1% in assay [2]; 41.3% in assay [3]; 22.9% in assay [4]; 44.5% in assay [5]; -25.5% (active) in [6]. Besides, the growth in assay [7] was 2.68% (active); in assay [8], 6.47% (active); in assay [9] it was 44.6%; in assay [10], 36.9%; in assay [11], 30.6%; in [12], 9.54% (active). Also, the growth was 46.1% in assay [13]; 16.6% in assay [14]; 9.87% (active) in [19]; 14.1% in [16]; 19.1% in [17].

Consider `COc1ccc(/C=C2\NC(=O)NC2=O)cc1O`, for which the growth in assay [1] was 107%; in assay [2], 105%; in [3], 102%; in assay [4] it was 99.2%; in [5], 101%; in assay [6], 102%. Further, the growth was 103% in [7]; 95.3% in [8]; 104% in assay [9]; 115% in assay [10]; 99.7% in assay [11]; 106% in [12]. Further, the growth in [14] was 105%; in assay [19], 85.6%; in assay [15], 91.2%; in assay [16], 97.6%; in assay [17], 99.5%; in [18], 102%.

Consider `O=C(NC1CCCCC1)C(c1cccs1)N(CCc1ccccc1)C(=O)c1ccco1` (configuration not stated), for which the growth is 69.6% in [1]; 91.2% in assay [2]; 96.4% in assay [3]; 96.9% in assay [4]; 92.9% in [5]; 97.5% in assay [6]. For the same molecule, the growth in assay [7] is 90.3%; in [8], 94.7%; in [9] it was 105%; in [10], 84%; in assay [11] it was 92.2%; in [12], 100%. Further, the growth is 94.5% in [13]; 94.6% in assay [14]; 83% in [19]; 93.8% in [16]; 84.9% in [17]; 85.8% in [18].

As to `CCCCCCc1cc2cc(-c3nc4ccccc4[nH]3)c(=Nc3ccccc3C)oc2cc1O`, the growth in assay [1] was 2.75% (active); in assay [2], 47.8%; in assay [3], 71.7%; in assay [4] it was 34%; in assay [5], 37.6%; in assay [6], 41.7%. For the same molecule, the growth is 54.5% in [7]; 25.5% in [8]; -10.3% (active) in assay [9]; 47.2% in assay [10]; 45.8% in assay [11]; 20.3% in assay [12]. Also, the growth in assay [13] was 46.8%; in [14], 51%; in assay [15], 79.7%; in [16], 25.3%; in [17], 21%; in assay [18] it was -14.5% (active).

Consider `c1ccc2cc3c(Nc4ccc(N5CCOCC5)cc4)ccnc3cc2c1`, for which the growth is 98.1% in [1]; 101% in assay [2]; 94.3% in [3]; 94.7% in assay [4]; 81.8% in assay [5]; 89.6% in assay [6]. For the same molecule, the growth in [7] is 95.6%; in assay [8], 96.6%; in assay [9], 111%; in [10], 101%; in assay [11], 94.5%; in assay [12], 81.2%. For the same molecule, the growth in assay [13] is 107%; in assay [14], 94.8%; in assay [19], 92.8%; in [16], 77.4%; in [17], 78.1%; in assay [18], 81.3%.

These data come from PubChem BioAssay (NCI).
